Test results as given in PubChem BioAssay (NCI).
The panel holds about 83,000 compounds, 20% with a hit somewhere; the sample as a whole holds those more often.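 Growth was measured after 48 h exposure to one concentration of compound in 96-well plates. Values under 10 count as active.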 Unmarked numbers belong to inactive results. Active and inactive are the calls of the source.

Experiments:
Experiment in all cases: NCI-60 one-dose screen, 48 h (100 = growth as untreated, 0 = no growth, -100 = all killed)
Details in all cases: 10 µM unless noted
NCI-H23 lung = tested on: NCI-H23 lung
NCI-H226 lung = tested on: NCI-H226 lung
NCI-H322M lung = tested on: NCI-H322M lung
HOP-62 NSCLC = tested on: HOP-62 NSCLC
NCI-H460 lung = tested on: NCI-H460 lung
HOP-92 NSCLC = tested on: HOP-92 NSCLC
NCI-H522 lung = tested on: NCI-H522 lung
A549/ATCC NSCLC = tested on: A549/ATCC NSCLC
786-0 renal = tested on: 786-0 renal
COLO 205 colon = tested on: COLO 205 colon

SMILES | growth (NCI-H23 lung) | growth (NCI-H226 lung) | growth (NCI-H322M lung) | growth (HOP-62 NSCLC) | growth (NCI-H460 lung) | growth (HOP-92 NSCLC) | growth (NCI-H522 lung) | growth (A549/ATCC NSCLC) | growth (786-0 renal) | growth (COLO 205 colon)
C#CCOc1ccccc1C(Nc1ccccc1)c1nnnn1C1CCCCC1 (stereo not given) | 103% | 107% | 92.5% | 103% | 103% | 103% | 80.1% | 96% | 88.3% | 112%
COc1ccc(NC(=O)[C@H](C)N)cc1C(=O)Nc1cccc(-c2cc(=O)c3c(OC)c(OC)c(OC)cc3o2)c1 | 64.4% | 67.2% | 67.7% | 67.3% | 52.4% | -4.58% (active) | 82% | 76.5% | 63.5% | 69.6%
COc1ccc(-c2nc3cc(Cl)c(Cl)cc3n2CC(=O)N=Nc2c(O)[nH]c3ccccc23)cc1 | 31.4% | -8.79% (active) | 70.3% | 45.3% | 30.3% | 24.1% | 87.9% | 27.8% | 100% | 55%
CCN1C/C(=N\S(=O)(=O)c2ccccc2)N(CC)C1=S | 94.1% | 101% | 101% | 105% | 108% | 139% | 94.3% | 98.5% | 96.6% | 107%
N/C(=N\OC(=O)CSc1nc2ccccc2s1)c1ccc(Cl)cc1 | 97.7% | 98% | 101% | 88.2% | 108% | 98% | 95% | 103% | 102% | 106%
O=C(Nc1cccc(Cl)c1)Nc1nc2ccc(-c3cccc4ccccc34)cc2s1 | 24.6% | 57.5% | 71.1% | 61% | 34.1% | -2.69% (active) | 25.8% | 36.9% | 82.5% | 49.7%
COC[C@]12CC[C@@H](C)[C@H](C)[C@H]1C1=CC[C@@H]3[C@@]4(C)CCCNC(C)(C)[C@@H]4CC[C@@]3(C)[C@]1(C)CC2 | 52.1% | 58% | 64.6% | 40% | -42.3% (active) | 48.3% | -31.9% (active) | 20.8% | 21.1% | -52.4% (active)
CC(=O)Nc1ccc(C)c(Nc2cc(-c3ccc(-n4cccn4)cc3)[nH]n2)c1 | 67% | 57.9% | 83.8% | 51.7% | 27.6% | 113% | 14.3% | 60.2% | 74.9% | 67.1%
C#CCOc1ccc(/C=N/Nc2nc(-c3cc(Cl)ccc3Cl)cs2)cc1 | 75.3% | 77.2% | 105% | 104% | 96.8% | 69.7% | 84.3% | 103% | 107% | 105%
Oc1ccc(CSc2nnc(-c3ccncc3)n2-c2ccccc2)c2cccnc12 | 22.4% | 50.8% | 34% | 17% | 5.96% (active) | -7.79% (active) | 3.95% (active) | 25.5% | 29.1% | 102%
COC1=C(c2ccccc2)C(=O)C(OC)=C(c2ccccc2)C1=O | 100% | 95.5% | 106% | 89.9% | 106% | 97.6% | 83.8% | 74.3% | 99.2% | 108%
Cc1cn(-c2cc(NC(=O)c3cncc(C#Cc4cnc5ccc(OCCCS(C)(=O)=O)nn45)c3)cc(C(F)(F)F)c2)cn1 | -5.32% (active) | 4.42% (active) | 24.4% | 25.5% | 18.6% | -34.5% (active) | 3.59% (active) | 48% | 12.4% | -30.3% (active)
CC[C@H](C)[C@H]1NC(=O)[C@@H]([C@H](O)C(C)C)NC(=O)[C@@H](C)N(C)C(=O)[C@H](C)N(C)C(=O)[C@H](CC(C)C)NC(=O)[C@H](CC(C)C)N(C)C(=O)[C@H](C)N(C)C1=O | -2.85% (active) | -6.15% (active) | 5.75% (active) | -13.3% (active) | 1.46% (active) | -3.54% (active) | 1.44% (active) | 0.788% (active) | 0.205% (active) | -8.56% (active)
CCCC(=O)NC(c1cccnc1)c1ccc2c(C)ccnc2c1O (stereo not given) | 37.8% | 17.2% | 27.2% | 23.4% | 6.08% (active) | 47.2% | 0.954% (active) | 16% | 26% | 9.55% (active)
O=C(Nc1cccc(-c2nc(-c3ccc(NC(=O)c4cccs4)cc3Cl)no2)c1)Nc1ccc(NC(=O)C2CC2)c(C(F)(F)F)c1 | -49.8% (active) | -46.4% (active) | -5.29% (active) | -44% (active) | -56.9% (active) | -40% (active) | -34.5% (active) | -27.7% (active) | -30.7% (active) | -51.7% (active)
CC1(C)CC[C@]2(C(=O)O)CC[C@]3(C)C(=CCC4[C@@]5(C)C[C@@H](O)[C@@H]6OC(c7ccccc7O)OC[C@@]6(C)C5CC[C@]43C)C2C1 (stereo not given in full) | 58.2% | 87% | 40.5% | 45.6% | 46% | 52% | 53.6% | 27.7% | 22.2% | 29.7%
NNC(=O)c1sc2nc(-c3cnccn3)cc(-c3cccs3)c2c1N | 98.6% | 89.7% | 74.4% | 91.6% | 103% | 101% | 101% | 102% | 108% | 102%
O=C(NNc1nc2cc(F)c(F)cc2n2cccc12)c1ccncn1 | 18.3% | 16.2% | 28.9% | 26.8% | 9.5% (active) | 62.7% | 2.02% (active) | 18% | 11.9% | 19.9%
COc1cc(OC)c(S(N)(=O)=O)cc1C(=O)/C=C/c1ccccc1 | 28.2% | 38.8% | 64.6% | 24.8% | 3.32% (active) | 2.22% (active) | 25.8% | 57.1% | 15.3% | 27.5%
CCN(CC)CCCC(C)NCC(=O)NC(c1ccc2c(c1)OCO2)c1cc(Cl)c2cccnc2c1O (stereo not given) | 41.7% | 41.2% | 35.2% | 21.6% | 8.77% (active) | 35.9% | 37.4% | 24.1% | 7.03% (active) | 17.6%
Cc1cn(-c2cc(NC(=O)c3cncc(C#Cc4cnc5ccc(O[C@@H]6CCOC6)nn45)c3)cc(C(F)(F)F)c2)cn1 | -46.6% (active) | -16% (active) | -12.7% (active) | -12% (active) | -76.9% (active) | -44.6% (active) | -69.3% (active) | -75.3% (active) | -88.2% (active) | -84.9% (active)
C#CCOc1ccc(C(Nc2ccc(Cl)cc2)c2nnnn2C2CCCCC2)cc1 (stereo not given) | 91.7% | 88.4% | 93.6% | 83.4% | 83.1% | 81.8% | 81% | 78.8% | 92.5% | 97.9%
CNC(=O)c1cc(Oc2ccc3nc(NC(=O)c4ccc(CN5CCN(C)CC5)c(C(F)(F)F)c4)sc3c2)ccn1 | 51.8% | 72.7% | 94.5% | 73.5% | 53.2% | 44.1% | 79.3% | 66.4% | 22.3% | -29.9% (active)
O=S(=O)(NC1CC2CCC1C2)c1ccc2c(c1)C(=NO)c1cc(S(=O)(=O)NC3CC4CCC3C4)ccc1-2 (stereo not given) | -84.2% (active) | 75.2% | 58.3% | -70.5% (active) | 23.5% | -4.1% (active) | 32.4% | 75% | 31.3% | 85.5%
COc1ccc2oc3c4[nH]c5ccccc5c4c4c(c3c2c1)C(=O)N(O)C4=O | 91.8% | 93.8% | 108% | 102% | 99.5% | 81% | 99.3% | 108% | 101% | 111%
